Bioassay records (PubChem)
NRP1-CendR mod = alters CendR peptide binding to human NRP-1 | O14786 | FAM-RPARPAR peptide binding to NRP-1, fluorescence polarization | inhibition, % at 25 µM | 360,000 compounds, 0.85% hits;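 active = inhibition or corrected inhibition above about 18%, plus a signal ratio from 0.5 to 1.5, limit read from the data, passing the limit was not always enough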
APOBEC3A inh = human APOBEC3A DNA deaminase inhibition. P31941. recombinant A3A, FAM/TAMRA ssDNA deamination fluorescence. inhibition, % at 20 µM. 330,000 compounds, 0.41% hits. AID 493011;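 active = at least 40% inhibition at 20 µM here, with at most 30% in a related deaminase screen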;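 note: plate controls were A3A with DMSO for no effect and wells lacking A3A enzyme for full effect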
MIN6 prolif = MIN6 beta-cell proliferation induction | proliferation, % at 10 µM | 330,000 compounds, 0.29% hits | AID 2380 | MIN6 cells proliferation, ATPlite luminescence, 48 h; cells starved in 0.2% serum; 100% = growth in 10% serum;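 active = compounds whose signal lies at least 3.5 SD above the mean of all wells on their plate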;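 note: 0% = DMSO-treated cells in low-serum medium and 100% = 10% serum control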
VLA-4 inh = inhibition in a human VLA-4 binding assay | P13612 | VLA-4 expressing cells, ligand binding flow cytometry | inhibition, % (about 7 µM as worked out from the volumes in the protocol) | 330,000 compounds, 0.2% hits | AID 2557; in the data active = inhibition above about 50%
A3G deaminase = blocks human APOBEC3G single-stranded DNA deamination; recombinant A3G, ssDNA deamination FAM/TAMRA fluorescence; inhibition, % at 20 µM; 330,000 compounds, 0.28% hits;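 active = inhibition of at least 40% at 20 µM, with no more than 30% in the related APOBEC3A deaminase screen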;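 note: plate controls were DMSO wells with A3G for no effect and wells lacking A3G enzyme for full effect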
APOBEC3A confirm = APOBEC3A (human) deaminase inhibition, confirmed | shares compounds with APOBEC3A inh | recombinant A3A, ssDNA deaminase UDG fluorescence assay | inhibition, % at 20 µM | 1,400 compounds, 63% hits;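 active = inhibition reaching a set limit, 80% of the first screen's cutoff, at 20 µM in any replicate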;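 note: plate controls were DMSO wells with A3A for no effect and wells lacking A3A enzyme for full effect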
UDG ctr A3A = counter-screen for APOBEC3A inhibitors: UDG; UDG counterscreen, FAM/TAMRA uracil oligo fluorescence; shares compounds with APOBEC3A inh; 1,000 tested, under 10 active; inhibition, % at 20 µM; call rule not given here
* marks the source's active call; other numbers are inactive results. Hits are enriched below; roughly 1.8% of the tested compounds scored in any of these assays.

For CC(=O)NNS(=O)(=O)c1ccccc1[N+](=O)[O-] the results were NRP1-CendR mod -78, APOBEC3A inh 47*, MIN6 prolif 0, VLA-4 inh -5, A3G deaminase -2, APOBEC3A confirm 1 and UDG ctr A3A -3.
Screening Cc1ccc(S(=O)(=O)Nc2ccc(C(=O)Nc3cc(C)on3)cc2)cc1 returned NRP1-CendR mod -9, APOBEC3A inh -1, MIN6 prolif 0, VLA-4 inh 4 and A3G deaminase -4.
For COC(=O)\C(C(C)=O)=C(/C=C/C=C/N(C)C)N(C)C the results were NRP1-CendR mod 4, APOBEC3A inh 47*, MIN6 prolif 0, VLA-4 inh -35, A3G deaminase 14 and APOBEC3A confirm 35*.
CCOC(=O)c1c(NC(=O)Cn2ccsc2=N)sc(C)c1C was read as NRP1-CendR mod -8, APOBEC3A inh 57*, MIN6 prolif 5, VLA-4 inh 3, A3G deaminase 10 and APOBEC3A confirm 24.
Screening CC(C)c1c(C(=O)N/N=C/C2CC=CCC2)nnn1-c1nonc1N (centres undefined) returned NRP1-CendR mod -1, APOBEC3A inh -2, MIN6 prolif -7, VLA-4 inh 14 and A3G deaminase -1.
COC(=O)CCC(=O)OC1(C)C(=O)C2=COC(c3ccc(OC)cc3)=CC2=C(Br)C1=O (centres undefined) was read as APOBEC3A inh 46*, MIN6 prolif -2, VLA-4 inh -8, A3G deaminase 12 and APOBEC3A confirm 29.
For O=C(O)c1ccc(S(=O)(=O)N2CCN(c3ccccn3)CC2)cc1 the results were NRP1-CendR mod 6, APOBEC3A inh -4, MIN6 prolif 0, VLA-4 inh 9 and A3G deaminase -2.
For CC(=O)c1ccc(OCCCOc2cccc3cccnc23)cc1 the results were NRP1-CendR mod 19, APOBEC3A inh -6, MIN6 prolif 0, VLA-4 inh 1 and A3G deaminase -6.
`Cn1c(=Nc2ccc(N3CCOCC3)cc2)ccc2ccccc21` gave NRP1-CendR mod 13, APOBEC3A inh 54*, MIN6 prolif -2, VLA-4 inh 14, A3G deaminase 20 and APOBEC3A confirm 21.
CCOC(=O)c1c(CC(C)C)csc1NC(C)=O was read as NRP1-CendR mod -6, APOBEC3A inh 0, MIN6 prolif -1, VLA-4 inh -8 and A3G deaminase -9.
`COCCN(Cc1cc2cc3c(cc2nc1Cl)OCO3)C(=O)Nc1ccc(F)cc1` gave NRP1-CendR mod 16, APOBEC3A inh -4, MIN6 prolif 0, VLA-4 inh -4 and A3G deaminase -7.
`CCN(C(=O)Cn1c(=O)oc2ccccc21)c1cccc(C)c1` gave NRP1-CendR mod 1, APOBEC3A inh 100*, MIN6 prolif -6, VLA-4 inh 7, A3G deaminase 5 and APOBEC3A confirm 3.
COC(=O)c1[nH]c2ccc(Br)cc2c1NC(=O)CN1CCN(C2CCCCC2)CC1 was read as NRP1-CendR mod 14, APOBEC3A inh 47*, MIN6 prolif -6, VLA-4 inh 1, A3G deaminase 21 and APOBEC3A confirm 28.
`COc1ccc2[nH]c(=O)c(CN(C(=O)c3ccco3)C(C)C)cc2c1` gave NRP1-CendR mod 3, APOBEC3A inh 56*, MIN6 prolif -2, VLA-4 inh 4, A3G deaminase 26, APOBEC3A confirm 61* and UDG ctr A3A 6.
`Cc1cc(NC(=O)CCC(=O)N(c2ccccc2)C(C(=O)NC2CCCC2)c2ccccc2)no1` (centres undefined) gave NRP1-CendR mod -7, APOBEC3A inh -2, MIN6 prolif -3, VLA-4 inh 16 and A3G deaminase -3.
COC(=O)C1=C(C)N(CC2CC2)C(=NCc2cccc(Cl)c2)N[C@H]1c1ccccc1 was read as NRP1-CendR mod -16, APOBEC3A inh 59*, MIN6 prolif -9, VLA-4 inh -13, A3G deaminase 8 and APOBEC3A confirm 44*.
COc1cccc(O)c1CN1CCC(Oc2ccc(C(=O)NCc3ccccn3)cc2)CC1 was read as NRP1-CendR mod -1, APOBEC3A inh -7, MIN6 prolif -3, VLA-4 inh 6 and A3G deaminase -4.
Screening O=C(CC1SC2=NCCN2C1=O)Nc1ccc(Br)cc1 (centres undefined) returned NRP1-CendR mod -8, APOBEC3A inh -4, MIN6 prolif 0, VLA-4 inh 17 and A3G deaminase -2.
For Cc1ccccc1/C=C/c1cc[n+](C)cc1 the results were NRP1-CendR mod 11, APOBEC3A inh 59*, MIN6 prolif 0, VLA-4 inh 9, A3G deaminase 19, APOBEC3A confirm 73* and UDG ctr A3A -3.
O=C(c1ccccc1)c1ccc(N2CCN(C(=O)c3cccc(F)c3F)CC2)c(F)c1 was read as NRP1-CendR mod 13, APOBEC3A inh -1, MIN6 prolif -6, VLA-4 inh 23 and A3G deaminase -9.
For O=C(CN1C(=O)S/C(=C/c2ccccn2)C1=O)N1CCOCC1 the results were NRP1-CendR mod 9, APOBEC3A inh 57*, MIN6 prolif 0, VLA-4 inh -6, A3G deaminase 3 and APOBEC3A confirm 2.
Screening COc1ccc(C(CC(=O)N2CCCC(C)C2)c2c(OC)cc(OC)c3c(-c4ccccc4)cc(=O)oc23)cc1 (centres undefined) returned NRP1-CendR mod -1, APOBEC3A inh 69*, MIN6 prolif -8, VLA-4 inh -8, A3G deaminase 18, APOBEC3A confirm 63* and UDG ctr A3A -1.
CC(C)(C)c1cc(C(=O)NNC(=O)Nc2ccccc2)n(Cc2ccccc2)n1 was read as NRP1-CendR mod -2, APOBEC3A inh 61*, MIN6 prolif -1, VLA-4 inh -2, A3G deaminase -4, APOBEC3A confirm 1 and UDG ctr A3A 2.
Screening O=C(Nc1nc(-c2ccco2)c(-c2ccco2)s1)C1CC(=O)N(c2ccc3c(c2)OCCO3)C1 (centres undefined) returned NRP1-CendR mod -52, APOBEC3A inh 49*, MIN6 prolif -2, VLA-4 inh 2, A3G deaminase 27, APOBEC3A confirm 37* and UDG ctr A3A -4.
Screening COc1cc(C(N)=O)cc(Br)c1OC returned NRP1-CendR mod 25*, APOBEC3A inh 44*, MIN6 prolif 0, VLA-4 inh -1, A3G deaminase 17, APOBEC3A confirm 47* and UDG ctr A3A 1.
Screening CC1CCN(C(=O)c2ncn3c2c(=O)[nH]c2ccccc23)CC1 returned NRP1-CendR mod -12.
`CCOC(=O)C1CCN(C(=O)C2CCN(c3ncnc4c3nc3n4CCCCC3)CC2)CC1` gave NRP1-CendR mod 16, APOBEC3A inh -3, MIN6 prolif -1, VLA-4 inh -5 and A3G deaminase -3.
